Screening data as filed in PubChem.
In the library only some 2.8% were active in any assay of this set; here they are far more common.
proKLK7 act: proKLK7 (human) activation, primary screen; P49862; purified proKLK7, EDANS-DABCYL substrate fluorescence; 100% is mature enzyme control, 0% vehicle; activation, % at 7 µM; actives 0.9% (n = 370,000); AID 652039;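 active means activation above the mean of all tested compounds plus 3 SD, computed per campaign excluding outliers beyond control limits, cut at about 13% in these data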
Target sequence (P49862 whole entry, looked up): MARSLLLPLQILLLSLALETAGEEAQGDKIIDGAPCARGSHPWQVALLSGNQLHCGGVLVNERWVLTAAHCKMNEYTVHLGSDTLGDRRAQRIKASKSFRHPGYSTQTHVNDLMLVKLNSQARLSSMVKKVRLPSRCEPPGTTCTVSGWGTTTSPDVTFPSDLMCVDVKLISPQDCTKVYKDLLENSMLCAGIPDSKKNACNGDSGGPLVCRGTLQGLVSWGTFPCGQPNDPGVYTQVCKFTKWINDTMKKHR
SMARCA2 act: activators of SMARCA2 function; MG213 cells, MMTV-luciferase reporter, dexamethasone, overnight; activation, % at 9.1 µM; actives 1% (n = 370,000); in the data active means activation above about 7.8%;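 further: 0% = vehicle wells and 100% = reference activator wells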
MsrA inhibitor: inhibits bovine methionine sulfoxide reductase A. inhibition, % at 15.5 µM. actives 0.75% (n = 360,000). purified bovine MsrA, absorbance read-out; in the data active means inhibition above about 4.5%;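 further: 0% = vehicle wells with enzyme and 100% = reference inhibitor wells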
MsrA act: activators of bovine methionine sulfoxide reductase A | AID 602163 | actives 0.3% (n = 360,000) | activation, % at 10.6 µM | purified bovine MsrA, absorbance read-out; in the data active means activation above about 7.5%;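 further: 0% = vehicle and 100% = reference activator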
proKLK7 act conf: proKLK7 activation, confirmation; shares compounds with proKLK7 act; purified proKLK7, EDANS-DABCYL substrate fluorescence; scaled: vehicle 0, mature enzyme 100; activation, % at 7 µM; actives 68% (n = 3,200); AID 686949;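 active means activation, as change over the incubation, above the mean of all tested compounds plus 3 SD, cut at about 13% in these data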
EDANS interfere: counter-screen for kallikrein-7 activators: EDANS-DABCYL optical interference; shares compounds with proKLK7 act; EDANS-DABCYL substrate fluorescence interference, no enzyme, 4 h; solvent 0%, active enzyme control 100%; activation, % at 7 µM; actives 80% (n = 3,200); AID 686952;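 active means activation above the all-compound mean plus 3 SD, ignoring values outside control-based bounds, cut at about 4.8% in these data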;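 further: value is the 4 h activation minus the activation read at time zero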
EDANS interf: EDANS fluorescence interference in dose response, no enzyme | shares compounds with proKLK7 act | actives 20% (n = 250) | EDANS-DABCYL peptide fluorescence interference | EC50, µM | AID 720493;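 active means compounds that raise the fluorescence signal in this interference counterscreen, with EC50 at or below 10 µM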;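 further: intact quenched peptide substrate alone read at 355 nm excitation and 520 nm emission; signal is fluorescence gain from T0 to T4 after four hours at room temperature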
* = called active by the depositor; i = inactive; x = no result given.

SMILES	proKLK7 act	SMARCA2 act	MsrA inhibitor	MsrA act	proKLK7 act conf	EDANS interfere	others
CCc1cccc2cc3c(N)c(C(=O)Nc4ccc(S(=O)(=O)N5CCCC5)cc4)sc3nc12	119*	0	1	-5	62*	57*
CC(=O)c1cc2c(O)c(O)ccc2o1	3	-3	2	2	x	x
COCCOC(=O)CSc1ncccc1-c1nc2cc(C)c(C)cc2[nH]1	4	1	1	-13	x	x
O=C(Nc1c(-c2ccc(C(F)(F)F)cc2)nc2ncccn12)C1CC1	27*	-4	x	x	29*	27*
O=C(NCc1ccccc1)C(c1ccco1)N1CCN(c2ccccc2F)CC1 (stereo not given)	0	-5	-1	x	x	x
CCN1CCN(c2cc(C)c3cc(NC(=O)c4ccc(C)c(C)c4)ccc3n2)CC1	29*	1	0	-1	30*	24*	EDANS interf=i
C=CCn1c(=N)c(C(=O)NCCCOC)cc2c(=O)n3ccccc3nc21	136*	0	1	-2	57*	67*
CCOc1cc(/C=C/c2nc3ccccc3c(=O)[nH]2)ccc1O	4	3	1	1	x	x
CCc1c(C)nc(SCC(=O)CC(=O)OC(C)C)c(C#N)c1C	48*	0	0	2	26*	24*
CCCCn1nnnc1C(c1cc2ccccc2o1)N1CCN(C(=O)OC(C)(C)C)CC1 (stereo not given)	0	-1	0	-10	x	x
CC(=O)Nc1ccc2nc(-c3ccncc3)[nH]c2c1	22*	-1	3	-2	17*	21*
O=C(CSc1nnc(-c2ccccn2)n1-c1ccccc1)c1ccc2c(c1)OCO2	-1	-5	x	x	x	x
COc1cccc(CNC(=O)[C@H]2CCCN2C(=O)[C@H]2CCCN2C(=O)c2cccc(F)c2)c1	0	-1	-1	x	x	x
CC(=O)Nc1cccc(NC(=O)CCc2ccccc2)c1	0	1	3	-13	x	x
CC(C)C(=O)N1CCCC1(C)C(=O)NCc1ccc(Cl)cc1 (stereo not given)	-1	2	0	-3	x	x
CC[C@@H](C)[C@H](NC(=O)CNC(=O)Cc1c(C)c2c(cc(C)c3c(C)coc32)oc1=O)C(=O)O	24*	-1	1	-15	-39	-44
Cc1cc(Cl)ccc1OC(C)C(=O)OCC(=O)Nc1ccc2[nH]c(=O)[nH]c2c1 (stereo not given)	0	-1	0	-2	x	x
Cc1ccc(-n2c(SCc3cccc(F)c3)nnc2-c2cccc(C)c2)cc1	0	-7	x	x	x	x
COc1cc2c(cc1OC)CN(CCC(C)c1ccc(Cl)cc1)CC2 (stereo not given)	21*	1	0	0	148*	145*
C/C(=N\NC(=O)CNc1cccc2ccccc12)c1ccccc1	46*	1	0	3	2	2
N#Cc1nc(/C=C/c2ccccc2)oc1NCCCN1CCOCC1	32*	-1	3	-3	75*	71*
Cc1cc(-n2c(C)cc(C(=O)COc3ccc4ccc(=O)oc4c3)c2C)no1	59*	-2	1	-2	44*	54*
O=[N+]([O-])c1cccc(S(=O)(=O)Nc2ccc(-c3ccc(N4CCCC4)nn3)cc2)c1	0	-1	0	3	x	x
COc1ccc(C(=O)Nc2ccccc2C(=O)NC2CC2)c(OC)c1OC	0	-2	1	-4	x	x
O=C(N/N=C/c1cc(Br)c(O)c(Br)c1O)c1ccc2c(c1)OCCO2	10	-2	4	-5	x	x
COc1cccc(NC(=O)c2cc3ccccc3o/c2=N\O)c1	1	1	-1	-4	x	x
CCC1CCc2c(sc(NC(=O)c3ccco3)c2C(N)=O)C1 (stereo not given)	91*	4	0	-2	-13	-16
O=C(/C=C/c1cccc(F)c1)c1ccc(N2CCOCC2)cc1	1	-1	1	-4	x	x
CCc1ccc(/C=C2\Oc3c(ccc(O)c3CN3CCN(CCO)CC3)C2=O)cc1	28*	0	0	-2	1	6.5*
CCCCN1CCN(C(=O)Cn2c(=O)c3ccccc3n(CC)c2=O)CC1	0	-3	x	x	x	x
